Test results published in PubChem BioAssay AID624389 (National Center for Advancing Translational Sciences (NCATS), 2012).
Active and inactive are the calls of the source. Calls come from the whole dose curve; as a rule, active = well fitted curve in the direction sought with a large enough effect; inactive = no such curve, though single readings can be large or run the other way.

Target: Pyruvate kinase PKM (Homo sapiens) (UniProt P14618)
Assay: qHTS for Activators of Human Muscle Isoform 2 Pyruvate Kinase: Extended Characterization Using A Lactate Dehydrogenase (LDH) Assay Probe 2
Settings: purified hPK-M2, LDH-coupled NADH fluorescence kinetic
Text: Human pyruvate kinase muscle 2 (hPK-M2)enzyme was supplied as a highly purified (>95% pure) preparation from Harvard Medical School and a secondary assay was used to evaluate compounds. This assay couples the formation of pyruvate from hPK-M2 using lactate dehydrogenase (LDH) and NADH. The depletion of NADH is followed in a fluorescent-based kinetic assay that follows the formation of pyruvate to lactate, as catalyzed LDH (described by Hannaert et al., 2002)1 Pyruvate kinase substrates, PEP and ADP, were present in the assay at 0.1 mM and 4 mM respectively. In this kinetic assay initial rates were determined by following the fluorescence of NADH depletion. NIH Chemical Genomics Center [NCGC] NIH Molecular Libraries Probe Centers Network [MLPCN] MLPCN Grant: MH085679 Assay Submitter (PI): Matthew G. Vander Heiden, Harvard Medical School
Three uL of substrate mix (final concentration, 50 mM Tris-Cl pH 8.0, 200 mM KCl, 15 mM MgCl2, 0.1 mM PEP, 4.0 mM ADP, and 0.2 mM NADH) was dispensed into black-solid 1536 well plates. 23 nL of compounds were delivered by a pin tool and 1 uL of enzyme mix (final concentrations, 10 nM hPK-M2 and 1 uM of LDH) was added. Plates were immediately placed in ViewLux (Perkin Elmer) and NADH fluorescence was determined at 30 second exposure intervals for between 3 and 6 minutes. Data were normalized to the uninhibited and EC100 activation using known activators such as fructose-bis-phosphate.

Chain of Pyruvate kinase PKM (Homo sapiens) (P14618 whole entry, looked up, canonical isoform): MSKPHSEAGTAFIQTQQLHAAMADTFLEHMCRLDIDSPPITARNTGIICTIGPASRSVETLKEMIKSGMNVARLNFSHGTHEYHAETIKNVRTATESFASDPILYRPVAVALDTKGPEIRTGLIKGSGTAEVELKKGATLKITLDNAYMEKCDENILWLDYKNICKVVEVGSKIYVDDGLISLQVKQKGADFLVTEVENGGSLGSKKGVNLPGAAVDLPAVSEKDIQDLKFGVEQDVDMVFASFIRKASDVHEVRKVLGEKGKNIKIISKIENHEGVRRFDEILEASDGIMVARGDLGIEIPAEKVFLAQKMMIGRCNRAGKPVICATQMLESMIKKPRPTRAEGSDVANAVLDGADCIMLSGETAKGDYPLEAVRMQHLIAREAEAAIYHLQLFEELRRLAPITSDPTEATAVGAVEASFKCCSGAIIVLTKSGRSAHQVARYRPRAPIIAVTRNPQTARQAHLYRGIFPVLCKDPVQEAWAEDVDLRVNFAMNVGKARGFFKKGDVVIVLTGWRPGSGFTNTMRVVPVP

Potency, active:
COc1cccc(Cn2ncc3c4sc(S(C)=O)cc4n(C)c3c2=O)c1 (stereo not drawn) 410 nM
O=S(=O)(c1ccc2c(c1)OCCO2)N1CCN(S(=O)(=O)c2c(F)cccc2F)CC1 178 nM
Cc1ccc(NS(=O)(=O)c2ccc3c(c2)CCC(=O)N3)cc1C 146 nM
